{"source": "PubChem BioAssay AID2284199", "about": "(EPA ToxCast)", "note": "Calls of active or inactive are those of the source. The calls were made as follows: active = hit-call score of the fitted dose curve at least 0.9, where 1 is the maximum; inactive = score below 0.9.", "data": [{"target": "rat Vesicular Monoamine Transporter (VMAT2), Slc18a2 (gene 25549) (UniProt Q01827)", "sequence (Q01827 whole entry, looked up)": "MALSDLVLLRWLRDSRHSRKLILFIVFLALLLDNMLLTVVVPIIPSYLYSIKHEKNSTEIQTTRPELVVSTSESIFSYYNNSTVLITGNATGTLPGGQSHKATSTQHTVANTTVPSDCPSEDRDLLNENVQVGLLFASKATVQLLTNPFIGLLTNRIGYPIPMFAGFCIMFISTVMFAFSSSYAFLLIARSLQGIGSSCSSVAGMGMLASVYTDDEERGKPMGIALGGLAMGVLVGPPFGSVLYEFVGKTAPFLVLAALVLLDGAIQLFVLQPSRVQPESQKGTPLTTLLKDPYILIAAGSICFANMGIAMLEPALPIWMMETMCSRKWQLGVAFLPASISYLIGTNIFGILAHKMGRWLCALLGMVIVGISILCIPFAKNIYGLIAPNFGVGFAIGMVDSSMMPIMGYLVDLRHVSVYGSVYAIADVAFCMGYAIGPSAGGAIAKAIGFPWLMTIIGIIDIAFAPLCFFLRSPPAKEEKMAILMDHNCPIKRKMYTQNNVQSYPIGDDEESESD", "test": "ERF_TW_TR_rSLC18A2: Eurofins (ERF) Radioligand Binding LeadHunter Assay for rat Vesicular Monoamine Transporter (VMAT2) Antagonism", "procedure": "ERF_TW_TR_rSLC18A2 is a biochemical, single-readout assay that uses extracted gene-proteins in a cell-free assay. Measurements were taken 0.5 hour after chemical dosing in a 96-well plate. See VMAT2 Rat Vesicular Monoamine Transporter Binding (Antagonist Radioligand) Assay, Panlabs.ERF_TW_TR_rSLC18A2 is an assay component calculated from the ERF_TW_TR_rSLC18A2 assay. It is designed to measure radioligand binding using a type of binding reporter as detected by scintillation counting with radiometry technology.Data from the assay component ERF_TW_TR_rSLC18A2 was analyzed at the assay endpoint, ERF_TW_TR_rSLC18A2, in the positive analysis fitting direction relative to DMSO as the negative control and baseline of activity. Using a type of binding reporter, loss-of-signal activity can be used to understand changes in transporter binding as they relate to gene SLC18A2. To generalize the intended target to other relatable targets, this assay endpoint is annotated to the transporter intended target family, where the subfamily is vesicular transporter.\nThis assay measures binding of [3H]Dihydrotetrabenazine to sites associated with the vesicular monoamine uptake transporter. […] Membranes are filtered and washed, the filters are then counted to determine [3H]Dihydrotetrabenazine specifically bound. […]", "values": [{"smiles": "COc1cc(CCC(=O)CC(=O)CCc2ccc(O)c(OC)c2)ccc1O", "AC50": "5 µM (active)"}, {"smiles": "O=C(/C=C/c1ccc(O)cc1)CC(=O)/C=C/c1ccc(O)cc1", "AC50": "0.283 µM (active)"}]}]}
